Experimental data from the supplement of paper PMC10849652.
The full data set covers some 7,900 targets. This sample favours those with a hit. About 0.6% of all pairs of compound and target were hits.

Key:
Test in all cases: log2 fold change, soluble protein after heating vs DMSO (PISA); higher = thermal stabilisation; K562 cells, 10 uM, 30 min; active = over 0.2 and 3.5 SD of the protein, either way, in both replicates (recomputed)
[1] = compound: COC1=CC=C(C=C1)CN2C=CC3=C2C=C(C=C3)C(=O)NO
Summary of the method: (§1)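 Thermal stability values are relative to control samples and come from duplicates. They are expressed as log2 fold changes. For measurement, K562 cells (2×10^6 cells/mL) received 10 μM compound for 30 min, and aliquots were heated for 3 min over 48°C-58°C, pooled, and extracted at 4°C in PBS with 0.5% NP-40. Soluble protein, the supernatant after 21,000xg for 90 min, was quantified by TMTpro 16plex LC-MS/MS with equalised channel sums.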

[2] = compound: CON(C)C(=O)N1N=C(c2cc(F)ccc2F)S[C@@]1(CCCN)c1ccccc1 [filanesib]
Summary of the method: as §1

[3] = compound: CO[C@H]1C[C@@H]2CC[C@@H](C)[C@@](O)(O2)C(=O)C(=O)N2CCCC[C@H]2C(=O)O[C@H]([C@H](C)C[C@@H]2CC[C@H](n3cnnn3)[C@H](OC)C2)CC(=O)[C@H](C)/C=C(\C)[C@@H](O)[C@@H](OC)C(=O)[C@H](C)C[C@H](C)/C=C/C=C/C=C/1C [zotarolimus]
Summary of the method: as §1

[4] = compound: COc1cc(C(=O)O)ccc1NC(=O)[C@@H]1N[C@@H](CC(C)(C)C)[C@](C#N)(c2ccc(Cl)cc2F)[C@H]1c1cccc(Cl)c1F [idasanutlin]
Summary of the method: as §1

[5] = compound: COc1cc(Nc2ncc3c(n2)-c2ccc(Cl)cc2C(c2c(F)cccc2OC)=NC3)ccc1C(=O)O [alisertib]
Summary of the method: as §1

[6] = compound: COc1cc2nc(-c3cc(F)ccc3O)nc(N[C@@H]3CNC[C@H]3C(C)(C)O)c2cc1OC
Summary of the method: as §1

[7] = compound: COc1cc2ncnc(Nc3ccc(F)c(Cl)c3)c2cc1OCCCN1CCOCC1 [gefitinib]
Summary of the method: as §1

[8] = compound: COc1cccc2cc(-c3nc([C@H]4CC[C@H](C(=O)O)CC4)n4ncnc(N)c34)[nH]c12
Summary of the method: as §1

[9] = compound: CS(=O)(=O)CCNCc1ccc(-c2ccc3ncnc(Nc4ccc(OCc5cccc(F)c5)c(Cl)c4)c3c2)o1 [lapatinib]
Summary of the method: as §1

[10] = compound: CS(=O)(=O)N1CCN(Cc2cc3nc(-c4cccc5[nH]ncc45)nc(N4CCOCC4)c3s2)CC1 [pictilisib]
Summary of the method: as §1

Measured: log2 fold change

INTS7 (UniProt Q9NVH2)
inactive: [1] 0.05 | [2] -0.022 | [3] -0.007 | [4] -0.052 | [5] -0.029 | [6] 0.05 | [7] -0.052 | [8] -0.012 | [9] -0.015 | [10] 0.148

LEO1 (UniProt Q8WVC0)
inactive: [1] -0.038 | [2] 0.021 | [3] 0.175 | [4] 0.023 | [5] -0.08 | [6] -0.035 | [7] 0.009 | [8] -0.034 | [9] -0.032 | [10] 0.009

KIF21A isoform 4 (UniProt Q7Z4S6)
inactive: [1] 0.014 | [2] 0.028 | [3] 0.051 | [4] 0.07 | [5] 0.051 | [6] 0.163 | [7] -0.028 | [8] -0.126 | [9] 0.001 | [10] 0.037

LARP4 isoform 4 (UniProt Q71RC2)
Sequence of UniProt Q71RC2 (Q71RC2 whole entry, looked up): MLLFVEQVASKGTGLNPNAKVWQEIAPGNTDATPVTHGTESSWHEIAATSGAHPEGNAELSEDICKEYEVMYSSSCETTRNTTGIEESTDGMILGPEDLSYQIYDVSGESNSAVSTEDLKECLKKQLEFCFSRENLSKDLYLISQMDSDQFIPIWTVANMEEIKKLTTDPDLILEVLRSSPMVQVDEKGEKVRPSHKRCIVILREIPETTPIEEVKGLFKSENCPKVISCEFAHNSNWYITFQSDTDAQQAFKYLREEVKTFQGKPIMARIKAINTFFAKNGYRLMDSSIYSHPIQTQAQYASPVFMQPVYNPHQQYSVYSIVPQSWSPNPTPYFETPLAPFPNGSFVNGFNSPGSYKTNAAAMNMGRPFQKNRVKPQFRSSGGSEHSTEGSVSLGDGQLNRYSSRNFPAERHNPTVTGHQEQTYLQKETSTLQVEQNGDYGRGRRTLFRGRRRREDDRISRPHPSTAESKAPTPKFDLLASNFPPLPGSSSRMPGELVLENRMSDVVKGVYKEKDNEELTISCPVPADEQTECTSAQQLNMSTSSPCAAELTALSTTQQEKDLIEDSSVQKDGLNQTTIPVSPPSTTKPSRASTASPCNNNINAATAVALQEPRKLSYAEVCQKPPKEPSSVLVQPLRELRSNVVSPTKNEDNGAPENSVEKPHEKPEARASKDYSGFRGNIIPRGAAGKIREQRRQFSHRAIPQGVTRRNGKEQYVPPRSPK
inactive: [1] 0.005 | [2] 0.111 | [3] -0.007 | [4] 0.071 | [5] -0.045 | [6] -0.159 | [7] 0.01 | [8] -0.125 | [9] 0.054 | [10] -0.068

MEAK7 (UniProt Q6P9B6)
Sequence of UniProt Q6P9B6 (Q6P9B6 whole entry, looked up): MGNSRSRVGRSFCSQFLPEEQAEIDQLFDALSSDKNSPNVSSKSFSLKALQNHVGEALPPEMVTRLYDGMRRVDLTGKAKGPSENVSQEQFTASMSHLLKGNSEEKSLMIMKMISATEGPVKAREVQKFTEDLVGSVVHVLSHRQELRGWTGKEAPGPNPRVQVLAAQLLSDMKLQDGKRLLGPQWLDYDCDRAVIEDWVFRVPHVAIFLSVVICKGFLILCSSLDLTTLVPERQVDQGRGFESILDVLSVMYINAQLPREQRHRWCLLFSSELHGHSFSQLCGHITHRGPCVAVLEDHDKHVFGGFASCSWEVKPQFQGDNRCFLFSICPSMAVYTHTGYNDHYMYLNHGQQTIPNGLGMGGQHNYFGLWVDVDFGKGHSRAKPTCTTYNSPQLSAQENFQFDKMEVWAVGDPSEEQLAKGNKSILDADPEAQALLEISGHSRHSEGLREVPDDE
inactive: [1] -0.046 | [2] -0.109 | [3] -0.002 | [4] -0.013 | [5] -0.012 | [6] -0.101 | [7] -0.142 | [8] -0.055 | [9] 0.087 | [10] -0.063

ITM2B (UniProt Q9Y287)
inactive: [1] -0.109 | [2] 0.092 | [3] -0.042 | [4] -0.03 | [5] 0.083 | [6] -0.037 | [7] -0.047 | [8] 0.138 | [9] -0.116

IWS1 (UniProt Q96ST2)
inactive: [1] 0.007 | [2] -0.013 | [3] -0.006 | [4] -0.105 | [5] -0.068 | [6] 0.124 | [7] -0.055 | [8] 0.055 | [9] -0.077 | [10] -0.011

MFN2 (UniProt O95140)
active: [6] -0.438
inactive: [1] 0.04 | [2] -0.112 | [3] 0.016 | [4] 0 | [5] -0.043 | [7] 0.01 | [8] -0.006 | [9] 0.027 | [10] -0.058

MICOS13 (UniProt Q5XKP0)
Sequence of UniProt Q5XKP0 (Q5XKP0 whole entry, looked up): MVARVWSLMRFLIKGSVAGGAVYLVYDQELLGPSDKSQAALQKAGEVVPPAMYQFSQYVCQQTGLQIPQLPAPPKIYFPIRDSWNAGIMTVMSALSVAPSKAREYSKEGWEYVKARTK
inactive: [1] 0 | [2] -0.095 | [3] -0.048 | [4] -0.144 | [5] -0.014 | [6] -0.082 | [7] -0.032 | [8] 0.079 | [9] -0.063 | [10] -0.001

METTL18 (UniProt O95568)
inactive: [2] 0.009 | [3] 0.033 | [4] -0.022 | [5] 0.006 | [6] 0.075 | [7] -0.033 | [8] 0.057 | [9] 0.069 | [10] 0.026
active: [1] -0.364

KIFBP (UniProt Q96EK5)
inactive: [1] 0.058 | [2] -0.095 | [3] 0.074 | [4] -0.09 | [5] 0.106 | [6] -0.028 | [7] 0.01 | [8] 0.01 | [9] -0.049 | [10] -0.071

IL27RA (UniProt Q6UWB1)
Sequence of UniProt Q6UWB1 (Q6UWB1 whole entry, looked up): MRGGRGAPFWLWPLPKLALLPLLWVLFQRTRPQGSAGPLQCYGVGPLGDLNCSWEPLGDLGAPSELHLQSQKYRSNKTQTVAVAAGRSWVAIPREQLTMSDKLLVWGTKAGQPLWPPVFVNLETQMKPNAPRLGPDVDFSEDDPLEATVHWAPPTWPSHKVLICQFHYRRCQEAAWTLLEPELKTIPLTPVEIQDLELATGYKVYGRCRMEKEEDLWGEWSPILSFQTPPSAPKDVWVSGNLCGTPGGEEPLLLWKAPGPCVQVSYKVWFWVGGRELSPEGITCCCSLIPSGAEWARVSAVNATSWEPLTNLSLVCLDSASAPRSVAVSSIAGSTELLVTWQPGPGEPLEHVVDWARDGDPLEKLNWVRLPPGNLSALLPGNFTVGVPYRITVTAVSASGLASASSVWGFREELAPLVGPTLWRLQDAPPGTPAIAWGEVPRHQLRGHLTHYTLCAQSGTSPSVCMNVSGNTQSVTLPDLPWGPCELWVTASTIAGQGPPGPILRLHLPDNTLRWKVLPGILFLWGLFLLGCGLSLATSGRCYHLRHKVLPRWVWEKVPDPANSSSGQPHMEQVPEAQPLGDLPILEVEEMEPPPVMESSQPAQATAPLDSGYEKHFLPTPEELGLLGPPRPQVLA
inactive: [1] -0.02 | [2] 0.065 | [3] -0.11 | [4] 0.113 | [5] -0.29 | [6] 0.047 | [7] -0.169 | [8] 0.207 | [9] 0.043

MED8 isoform 2 (UniProt Q96G25)
inactive: [1] -0.11 | [2] 0.033 | [3] -0.004 | [4] 0.095 | [5] -0.088 | [6] -0.154 | [7] -0.034 | [8] -0.041 | [9] 0.058

KIF2C (UniProt Q99661)
inactive: [1] 0.063 | [2] -0.033 | [3] 0.001 | [4] -0.046 | [5] -0.008 | [6] 0.09 | [7] 0.006 | [8] -0.081 | [9] -0.048 | [10] 0.008

INPP5B (UniProt P32019)
Sequence of UniProt P32019 (P32019 whole entry, looked up): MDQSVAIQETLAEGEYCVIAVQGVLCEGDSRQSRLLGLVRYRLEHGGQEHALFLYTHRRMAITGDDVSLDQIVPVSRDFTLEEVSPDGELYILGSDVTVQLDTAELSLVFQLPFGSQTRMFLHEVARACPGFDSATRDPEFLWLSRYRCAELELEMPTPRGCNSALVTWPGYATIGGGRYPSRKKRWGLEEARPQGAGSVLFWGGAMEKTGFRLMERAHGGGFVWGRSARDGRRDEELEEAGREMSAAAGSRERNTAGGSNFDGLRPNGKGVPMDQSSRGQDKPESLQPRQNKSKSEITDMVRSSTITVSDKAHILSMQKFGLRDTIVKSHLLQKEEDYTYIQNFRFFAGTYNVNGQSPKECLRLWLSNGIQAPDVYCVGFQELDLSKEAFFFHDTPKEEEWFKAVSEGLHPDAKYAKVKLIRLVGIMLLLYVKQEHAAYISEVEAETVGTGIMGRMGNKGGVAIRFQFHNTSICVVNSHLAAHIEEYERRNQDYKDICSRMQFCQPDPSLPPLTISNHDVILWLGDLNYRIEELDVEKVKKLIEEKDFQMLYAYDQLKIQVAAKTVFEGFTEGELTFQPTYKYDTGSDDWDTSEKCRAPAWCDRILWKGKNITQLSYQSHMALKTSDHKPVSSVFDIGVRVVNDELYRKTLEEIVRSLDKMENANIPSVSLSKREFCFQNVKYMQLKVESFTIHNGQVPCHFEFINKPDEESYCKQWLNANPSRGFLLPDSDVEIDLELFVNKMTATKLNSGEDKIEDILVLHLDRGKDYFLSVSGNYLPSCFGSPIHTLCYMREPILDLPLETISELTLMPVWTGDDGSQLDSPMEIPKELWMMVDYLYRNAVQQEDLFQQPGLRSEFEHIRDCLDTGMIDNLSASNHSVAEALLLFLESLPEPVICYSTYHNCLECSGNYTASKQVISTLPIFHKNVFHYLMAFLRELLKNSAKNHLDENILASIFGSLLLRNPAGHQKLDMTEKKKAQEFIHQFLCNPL
inactive: [1] 0 | [2] -0.015 | [3] 0.002 | [4] -0.003 | [5] 0.03 | [6] 0.052 | [7] -0.008 | [8] -0.043 | [9] 0.006 | [10] 0.04

ILKAP (UniProt Q9H0C8)
Sequence of UniProt Q9H0C8 (Q9H0C8 whole entry, looked up): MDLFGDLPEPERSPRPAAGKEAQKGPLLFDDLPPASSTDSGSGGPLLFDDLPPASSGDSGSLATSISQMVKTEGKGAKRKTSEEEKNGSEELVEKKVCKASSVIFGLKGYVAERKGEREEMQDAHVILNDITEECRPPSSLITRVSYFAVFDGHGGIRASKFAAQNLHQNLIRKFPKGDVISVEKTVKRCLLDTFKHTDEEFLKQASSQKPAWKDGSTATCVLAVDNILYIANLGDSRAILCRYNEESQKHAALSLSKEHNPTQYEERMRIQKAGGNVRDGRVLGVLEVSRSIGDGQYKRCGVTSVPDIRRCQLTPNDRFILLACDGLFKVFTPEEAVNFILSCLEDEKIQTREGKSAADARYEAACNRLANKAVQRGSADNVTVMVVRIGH
inactive: [1] 0 | [2] -0.016 | [3] 0.03 | [4] -0.06 | [5] -0.13 | [6] 0.113 | [7] 0.032 | [8] -0.056 | [9] -0.029 | [10] -0.035

ILVBL (UniProt A1L0T0)
inactive: [1] -0.008 | [2] 0.006 | [3] 0.072 | [4] -0.106 | [5] -0.088 | [6] -0.001 | [7] 0.075 | [8] 0.082 | [9] -0.011 | [10] 0.031

MIF (UniProt P14174)
inactive: [1] 0.027 | [2] 0.024 | [3] 0.029 | [4] 0.043 | [5] 0.043 | [6] -0.082 | [7] 0.082 | [8] -0.043 | [9] -0.034 | [10] -0.141

MAML1 (UniProt Q92585)
inactive: [1] -0.065 | [2] 0.152 | [3] -0.065

MCU (UniProt Q8NE86)
inactive: [1] -0.056 | [2] -0.152 | [3] 0.164 | [4] -0.091 | [5] -0.053 | [6] -0.053 | [7] -0.049 | [8] 0.054 | [9] -0.099 | [10] 0.09

METAP1D (UniProt Q6UB28)
active: [1] 0.342
inactive: [2] -0.097 | [3] 0.054 | [4] 0.079 | [5] -0.085 | [6] 0.021 | [7] -0.029 | [8] -0.035 | [9] -0.062

IMMP1L (UniProt Q96LU5)
active: [5] -0.252
inactive: [1] -0.041 | [2] -0.067 | [3] -0.034 | [4] -0.067 | [6] 0.005 | [7] -0.022 | [8] 0.016 | [9] -0.062

IMMT isoform 4 (UniProt Q16891)
inactive: [1] -0.008 | [2] -0.122 | [3] -0.007 | [4] -0.082 | [5] -0.049 | [6] -0.146 | [7] -0.005 | [8] 0.013 | [9] -0.047 | [10] 0.005

LMNB1 (UniProt P20700)
Sequence of UniProt P20700 (P20700 whole entry, looked up): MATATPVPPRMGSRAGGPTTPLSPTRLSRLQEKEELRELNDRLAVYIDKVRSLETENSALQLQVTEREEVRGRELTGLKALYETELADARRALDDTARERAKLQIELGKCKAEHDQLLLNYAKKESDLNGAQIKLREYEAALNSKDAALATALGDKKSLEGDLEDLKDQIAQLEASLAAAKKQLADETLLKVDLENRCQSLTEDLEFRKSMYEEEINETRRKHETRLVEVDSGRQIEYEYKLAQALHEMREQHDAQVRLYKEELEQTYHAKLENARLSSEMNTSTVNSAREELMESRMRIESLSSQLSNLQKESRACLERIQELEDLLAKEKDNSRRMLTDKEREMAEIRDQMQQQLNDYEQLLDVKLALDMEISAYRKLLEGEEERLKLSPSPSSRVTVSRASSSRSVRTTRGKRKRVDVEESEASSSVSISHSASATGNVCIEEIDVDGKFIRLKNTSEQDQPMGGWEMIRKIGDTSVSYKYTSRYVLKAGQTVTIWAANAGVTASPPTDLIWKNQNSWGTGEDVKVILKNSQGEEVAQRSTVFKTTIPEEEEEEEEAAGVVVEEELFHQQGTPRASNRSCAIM
inactive: [1] -0.034 | [2] 0.131 | [3] 0.053 | [4] 0.14 | [5] -0.075 | [6] -0.09 | [7] -0.002 | [8] 0.064 | [9] 0.087 | [10] 0.005

LPGAT1 (UniProt Q92604)
Sequence of UniProt Q92604 (Q92604 whole entry, looked up): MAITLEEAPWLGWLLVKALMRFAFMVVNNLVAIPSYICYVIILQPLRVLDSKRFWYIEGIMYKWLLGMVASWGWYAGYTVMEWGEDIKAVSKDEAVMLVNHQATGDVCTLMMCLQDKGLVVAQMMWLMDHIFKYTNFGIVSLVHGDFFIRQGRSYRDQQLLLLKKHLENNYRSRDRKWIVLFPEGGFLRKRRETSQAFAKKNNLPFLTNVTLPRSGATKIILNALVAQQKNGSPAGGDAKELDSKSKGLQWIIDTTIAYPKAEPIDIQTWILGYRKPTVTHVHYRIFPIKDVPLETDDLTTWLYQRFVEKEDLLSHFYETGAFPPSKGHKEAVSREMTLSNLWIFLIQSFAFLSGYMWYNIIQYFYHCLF
inactive: [1] 0.124 | [2] -0.021 | [3] 0.001 | [4] -0.098 | [5] 0.032 | [6] -0.082 | [7] -0.059 | [8] 0.12 | [9] 0.15

ILRUN (UniProt Q9H6K1)
inactive: [1] -0.051 | [2] -0.016 | [3] 0.042 | [4] -0.101 | [5] -0.03 | [6] -0.002 | [7] 0.048 | [8] 0.09 | [9] 0.08

KEL (UniProt P23276)
Sequence of UniProt P23276 (P23276 whole entry, looked up): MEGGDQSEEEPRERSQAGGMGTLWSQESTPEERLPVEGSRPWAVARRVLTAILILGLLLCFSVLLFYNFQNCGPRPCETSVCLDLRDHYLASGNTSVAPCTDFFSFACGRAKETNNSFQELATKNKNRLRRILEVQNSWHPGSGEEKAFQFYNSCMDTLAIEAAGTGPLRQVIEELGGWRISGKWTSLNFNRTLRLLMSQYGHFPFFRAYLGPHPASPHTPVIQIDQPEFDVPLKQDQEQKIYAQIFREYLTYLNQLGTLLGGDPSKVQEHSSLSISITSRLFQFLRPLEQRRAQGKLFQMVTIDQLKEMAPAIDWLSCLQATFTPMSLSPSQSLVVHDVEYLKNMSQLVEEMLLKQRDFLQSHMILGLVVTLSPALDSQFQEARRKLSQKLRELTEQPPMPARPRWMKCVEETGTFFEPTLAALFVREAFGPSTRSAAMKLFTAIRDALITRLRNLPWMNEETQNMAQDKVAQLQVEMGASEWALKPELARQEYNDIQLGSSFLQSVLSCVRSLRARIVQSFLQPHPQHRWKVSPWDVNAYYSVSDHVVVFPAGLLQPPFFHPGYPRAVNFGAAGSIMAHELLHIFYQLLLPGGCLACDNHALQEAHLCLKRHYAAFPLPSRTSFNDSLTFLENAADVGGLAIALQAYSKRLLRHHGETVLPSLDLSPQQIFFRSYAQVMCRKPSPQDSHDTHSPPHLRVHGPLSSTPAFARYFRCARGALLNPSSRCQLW
inactive: [1] -0.042 | [2] 0.034 | [3] -0.043 | [4] 0.055 | [5] 0.177 | [6] -0.015 | [7] 0.07 | [8] 0.176 | [9] -0.078 | [10] 0.194

MARCKSL1 (UniProt P49006)
inactive: [1] -0.074 | [2] 0.002 | [3] -0.033 | [4] -0.011 | [5] -0.093 | [6] 0.073 | [7] -0.027 | [8] 0.028 | [9] -0.061 | [10] 0.026
